# “And” between values parts separate entries of the source, which are not always exact repeats. Equal values may be shown once. The source holds several records for some structures; these can differ, active in one and inactive in another. The source made the active and inactive calls. Cut-off read from the data, not from the text of the source: active = IC50 below about 90 µM; inactive = the rest.
# Assay: compound-DNA interaction, SYBR readout – biochemical, fluorescence, artefact control for HCV NS3 helicase inhibitor project, late-stage follow-up (AID 623970)
# Conditions: DNA binding, SYBR dye displacement fluorescence
row,SMILES,IC50
1,Cc1ccc2nc(-c3ccc4nc(-c5ccc6nc(-c7ccc8nc(-c9ccc(N)cc9)sc8c7)sc6c5)sc4c3)sc2c1S(=O)(=O)O,14 µM (active)
2,Cc1ccc2nc(-c3ccc(NC(=O)c4ccc(C(F)(F)F)cc4)cc3)sc2c1S(=O)(=O)O,> 100 µM (inactive)
3,Cc1ccc2nc(-c3ccc4nc(-c5ccc(N)cc5)sc4c3)sc2c1S(=O)(=O)O,> 100 µM (inactive) and 23 µM (active)
4,Cc1ccc2nc(-c3ccc4nc(-c5ccc(NC(=O)c6ccc7ncoc7c6)cc5)sc4c3)sc2c1S(=O)(=O)O,46 µM (active)
5,Cc1ccc2nc(-c3ccc4nc(-c5ccc(NC(=O)Nc6ccc(Cl)cc6)cc5)sc4c3)sc2c1S(=O)(=O)O,8 µM (active)
6,O=C(CCCCCCC(=O)Nc1ccc(-c2nc3ccccc3[nH]2)cc1)Nc1ccc(-c2nc3ccccc3[nH]2)cc1,14 µM (active)
7,Cc1ccc2nc(-c3ccc4nc(-c5ccc(NC(=O)c6cccnc6)cc5)sc4c3)sc2c1S(=O)(=O)O,> 100 µM (inactive)
8,Cc1ccc2nc(-c3ccc4nc(-c5ccc(NC(=O)c6ccc(Cl)c(Cl)c6)cc5)sc4c3)sc2c1S(=O)(=O)O,30 µM (active)
9,Cc1ccc2nc(-c3ccc4nc(-c5ccc(NC(=O)c6ccc7nc(-c8ccc(N)cc8)sc7c6)cc5)sc4c3)sc2c1S(=O)(=O)O,68 µM (active)
10,Cc1ccc2c(sc(-c3ccc4c(c3)sc(-c3ccc5c(c3)sc(-c3ccc(N(C)C)cc3)[n+]5C)[n+]4C)[n+]2C)c1S(=O)(=O)O (tested in a mixture with another compound),61 µM (active)
11,Cc1ccc2nc(-c3ccc4nc(-c5ccc(NC(=O)c6ccc(C(C)(C)C)cc6)cc5)sc4c3)sc2c1S(=O)(=O)O,16 µM (active)
12,Cc1ccc2nc(-c3ccc4nc(-c5ccc(NC(=O)Nc6ccc(F)cc6)cc5)sc4c3)sc2c1S(=O)(=O)O,74 µM (active)
13,CCN(CC)c1ccc(-c2nc3ccc(C)c(S(=O)(=O)O)c3s2)cc1,> 100 µM (inactive)
14,COc1ccc(NC(=O)Nc2ccc(-c3nc4ccc(-c5nc6ccc(C)c(S(=O)(=O)O)c6s5)cc4s3)cc2)cc1,73 µM (active)
15,Cc1ccc2nc(-c3ccc(NC(=O)c4ccc(NC(=O)c5ccccc5)cc4)cc3)sc2c1S(=O)(=O)O,> 100 µM (inactive)
16,Cc1ccc2nc(-c3ccc(NC(=O)c4ccc(NC(=O)OCC5c6ccccc6-c6ccccc65)cc4)cc3)sc2c1S(=O)(=O)O,> 100 µM (inactive)
17,Cc1ccc2nc(-c3ccc(NC(=O)c4ccc(NC(=O)Nc5ccccc5)cc4)cc3)sc2c1S(=O)(=O)O,> 100 µM (inactive)

row,SMILES,IC50
1,Cc1ccc2nc(-c3ccc4nc(-c5ccc(NC(=O)c6cccc7ccccc67)cc5)sc4c3)sc2c1S(=O)(=O)O,30 µM (active)
2,Cc1ccc2nc(-c3ccc4nc(-c5ccc(NC(=O)c6ccc(F)cc6)cc5)sc4c3)sc2c1S(=O)(=O)O,> 100 µM (inactive)
3,Cc1ccc2nc(-c3ccc4nc(-c5ccc(NC(=O)c6ccc7nc(-c8ccc(NC(=O)OCC9c%10ccccc%10-c%10ccccc%109)cc8)sc7c6)cc5)sc4c3)sc2c1S(=O)(=O)O,22 µM (active)
4,COc1ccc(S(=O)(=O)Nc2ccc(-c3nc4ccc(-c5nc6ccc(C)c(S(=O)(=O)O)c6s5)cc4s3)cc2)cc1,42 µM (active)
5,Cc1ccc2nc(-c3ccc4nc(-c5ccc(N(C)C(=O)c6ccc7ccccc7c6)cc5)sc4c3)sc2c1S(=O)(=O)O,> 100 µM (inactive)
6,Cc1ccc2nc(-c3ccc4nc(-c5ccc(NCc6ccccc6)cc5)sc4c3)sc2c1S(=O)(=O)O,27 µM (active)
7,Cc1ccc2nc(-c3ccc4nc(-c5ccc(NC(=O)c6ccc7ccccc7c6)cc5)sc4c3)sc2c1S(=O)(=O)O,36 µM (active) and 25 µM (active)
8,Cc1ccc2nc(-c3ccc4nc(-c5ccc(NC(=O)c6ccc(NC(=O)OCC7c8ccccc8-c8ccccc87)cc6)cc5)sc4c3)sc2c1S(=O)(=O)O,6 µM (active)
9,Cc1ccc2nc(-c3ccc4nc(-c5ccc(NC(=O)c6ccc(CNC(=O)OCC7c8ccccc8-c8ccccc87)cc6)cc5)sc4c3)sc2c1S(=O)(=O)O,56 µM (active)
10,Cc1ccc2nc(-c3ccc4nc(-c5ccc(NC(=S)Nc6ccccc6)cc5)sc4c3)sc2c1S(=O)(=O)O,30 µM (active)
11,Cc1ccc2nc(-c3ccc(NC(=O)c4ccc(NC(=S)Nc5ccccc5)cc4)cc3)sc2c1S(=O)(=O)O,> 100 µM (inactive)
12,CC(=O)Nc1ccc(-c2nc3ccc(-c4nc5ccc(C)c(S(=O)(=O)O)c5s4)cc3s2)cc1,> 100 µM (inactive)
13,Cc1ccc2nc(-c3ccc(NC(=O)c4ccc(NC(=O)c5ccc(N)cc5)cc4)cc3)sc2c1S(=O)(=O)O,> 100 µM (inactive)
14,COc1cccc2c(=O)c3cc(Cl)cc(C(=O)Nc4cc(Cl)ccn4)c3[nH]c12,> 100 µM (inactive)
15,Cc1ccc2nc(-c3ccc4nc(-c5ccc(NC(=O)c6c(F)cccc6C(F)(F)F)cc5)sc4c3)sc2c1S(=O)(=O)O,64 µM (active)
16,Cc1ccc(C(=O)Nc2ccc(-c3nc4ccc(-c5nc6ccc(C)c(S(=O)(=O)O)c6s5)cc4s3)cc2)cc1,> 100 µM (inactive)
17,CN1CCN(Cc2cc(CN3CCN(C)CC3)c(O)c(=O)c(CN3CCN(C)CC3)c2)CC1,72 µM (active)

# Source: PubChem BioAssay AID623970 (The Scripps Research Institute Molecular Screening Center, 2012)
